PubChem BioAssay (NCI)
About 79,000 compounds went through this panel and 15% of them were active in at least one assay; those are over-represented in the sample as a whole. Unmarked numbers belong to inactive results. Active and inactive are the calls of the source. No stated cut-off is given here; in the data, active means growth inhibition above about 70%; inactive means the rest.

Assay: NCI Yeast Anticancer Drug Screen. Data for the mlh1 strain (AID 171);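 further: 0% = growth of vehicle-treated control cultures of the same strain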
Conditions: S. cerevisiae mlh1 strain growth inhibition, stronger effect = higher value
Description: Growth inhibition of yeast strains with defined genetic alterations is measured as a screen for potential anti-cancer activity. Selected strains with alterations in DNA damage repair or cell cycle control were exposed to compounds and growth inhibition was measured relative to vehicle treated controls. The strain used in this assay is mlh1

Compound	growth inhibition (at 1.2 µM) [%]	growth inhibition (at 3.7 µM) [%]	growth inhibition (at 11.0 µM)	growth inhibition (at 33.0 µM)	growth inhibition (at 100.0 µM)
O=Nc1c(NO)ccc2nn(-c3ccccc3)nc12	6	30	97% (active)	98% (active)	98% (active)
CCCCc1cc(O)ccc1O	6	-1	4%	9%	4%
CN(Cc1cnc2nc(N)nc(N)c2n1)c1ccc(C(=O)N[C@@H](CCC(=O)O)C(=O)O)cc1	-1	-4	-5%	7%	35%
COc1ccc(O)c(/C=N\Nc2ccccc2)c1	-13	-8	-7%	-2%	74% (active)
CC[C@@]1(O)C(=O)OCc2c1cc1n(c2=O)Cc2cc3c(N)cccc3nc2-1	1	6	11%	16%	2%
O=[N+]([O-])c1ccc(=S)[nH]c1	0	1	1%	52%	96% (active)
CCCCCCCCCCCC(=O)N(C)C	-32	-35	-26%	-28%	98% (active)
C/C(=N\NC(=S)SCc1ccccc1)c1ccccn1	13	24	83% (active)	96% (active)	92% (active)
